We go through 26 compounds from PubChem BioAssay (NCATS).

The source made the active and inactive calls. Calls follow the shape of the dose curve; as a rule, active = well fitted curve in the direction sought with a large enough effect (not every such curve was filed as active); inconclusive = small, poorly fitted or top-dose-only effect, or effect the other way, or another doubt; inactive = no such curve, though single readings can be large or run the other way.

Chain of Pyruvate kinase PKM (Homo sapiens) (P14618 whole entry, looked up): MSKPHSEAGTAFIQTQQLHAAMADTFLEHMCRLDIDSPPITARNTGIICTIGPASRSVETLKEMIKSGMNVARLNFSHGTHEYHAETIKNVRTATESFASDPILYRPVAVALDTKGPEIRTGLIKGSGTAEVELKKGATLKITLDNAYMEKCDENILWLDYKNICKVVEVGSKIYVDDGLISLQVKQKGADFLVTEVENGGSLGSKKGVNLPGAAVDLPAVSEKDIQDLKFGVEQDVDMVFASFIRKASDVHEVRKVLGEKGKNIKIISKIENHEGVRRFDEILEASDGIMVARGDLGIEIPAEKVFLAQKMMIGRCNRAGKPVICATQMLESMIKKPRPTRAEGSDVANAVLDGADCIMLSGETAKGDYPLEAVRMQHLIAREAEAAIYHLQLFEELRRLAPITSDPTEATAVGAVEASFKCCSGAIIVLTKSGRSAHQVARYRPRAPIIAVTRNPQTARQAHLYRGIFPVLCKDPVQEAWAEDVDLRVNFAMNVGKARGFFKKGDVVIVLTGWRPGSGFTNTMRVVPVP

This assay deals with Pyruvate kinase PKM (Homo sapiens) (UniProt P14618). Description: qHTS Assay for Activators of Human Muscle Pyruvate Kinase (AID 954). As to conditions: purified human muscle pyruvate kinase, luciferase-coupled luminescence, 1 h; series mostly up to 57.5 µM. As for the experimental part:
NIH Molecular Libraries Screening Centers Network [MLSCN]
NIH Chemical Genomics Center [NCGC]
Wael M. Rabeh, Lyudmila Nedyalkova and Hee-Wan Park [Structural Genomics Consortium, 100 College St. Toronto, Ontario, Canada]
Human pyruvate kinase muscle 2 enzyme was supplied as a highly purified (>95% pure) preparation by the Structural Genomics Consortium in Toronto (Ontario, Canada) and was assayed for its ability to generate ATP from ADP using phosphoenolpyruvate (PEP) as a substrate. ATP generation was detected in a coupled reaction by luciferase-mediated luminescence, an ATP-dependent process. Pyruvate kinase substrates, PEP and ADP, were present in the assay at Km and approximately […]-fold below Km respectively. The enzyme was assayed at an intermediate level of activity to screen for inhibitors and activators.
NCGC Assay Protocol Summary:
Three uL of substrate mix (final concentration, 50 mM imidazole pH 7.2, 50 mM KCl, 7 mM MgCl2, 0.5 mM PEP, 0.1 mM ADP, 0.01% Tween 20, 0.05% BSA) was dispensed into 1536 well plates. 23 nL of compound were delivered by a pin tool and 1 uL of enzyme mix (final concentration, 0.1 nM pyruvate kinase, 50 mM imidazole pH 7.2, 0.05% BSA) was added. Plates were incubated at room temperature for 1 hour. Two uL of detection and kinase stop mix (PKLight, Cambrex) was added, the plates centrifuged, and luminescence read by a ViewLux (Perkin Elmer) at 5 second exposure/plate. Data were normalized to the uninhibited and AC100 inhibition (no enzyme or 110 uM N-methyl-2,3-diphenyl-1,2,4-thiadiazol-5-imine; CID: 682802; LOPAC-S-4063). To monitor activation, 0.3 nM pyruvate kinase was included in one control column.
For orientation: In qHTS, concentration-response curves come from the screen itself.
In the case of `Cc1cccc(C#Cc2ccccc2)n1`, the outcome was inactive.

As for `O=C(CCc1ccc(O)cc1)c1c(O)cc(O)cc1O`, the call was inactive.

On to `Cc1cc(O)c2c(c1)C(=O)c1cc(O)cc(O)c1C2=O`, for which the compound was called inactive. The same measure for `CCN(CC)C(=S)SSC(=S)N(CC)CC`: “inactive”; for `NCCCCNCCCN`: “inactive”; for `CNC[C@H](O)c1ccc(O)c(O)c1`: “inactive”. In the case of `CC(C)c1ccc2c(c1)c(SC(C)(C)C)c(CC(C)(C)C(=O)O)n2Cc1ccc(Cl)cc1`, the outcome was inactive. Consider `O=c1ccc2ccc(O)c(O)c2o1`, for which the compound was classed as inactive. For `O=c1c(O)c(-c2ccc(O)cc2O)oc2cc(O)cc(O)c12`, the outcome was inactive. For `O=c1c(O)c(-c2cc(O)c(O)c(O)c2)oc2cc(O)cc(O)c12` the value was “inactive”. In the case of `Oc1ccc(-c2nc(-c3ccc(F)cc3)c(-c3ccncc3)[nH]2)cc1`, the compound was classed as inactive. For `O=C1c2ccccc2-c2n[nH]c3cccc1c23` the value was “inactive”; for `O=C1NC(=O)C(c2ccccc2[N+](=O)[O-])=C1Nc1ccc(O)c(Cl)c1`, “inactive”; for `COc1ccccc1N1CCN(CCN(C(=O)C2CCCCC2)c2ccccn2)CC1`, “inactive”. The same measure for `COc1ccc2cc([C@H](C)C(=O)O)ccc2c1`: “inactive”; for `Nc1nc(OCc2ccccc2)c2[nH]cnc2n1`: “inactive”. Consider `O=Nc1c(-c2c(O)[nH]c3cc(Br)ccc23)[nH]c2ccccc12`, for which the result was inactive.

Consider `O=C(O)c1cccnc1Nc1cccc(C(F)(F)F)c1`, for which the call was inactive. In the case of `NC(=NCc1ccccc1)NC(=O)c1nc(Cl)c(N)nc1N`, the compound was classed as inactive.

As to `NNc1nncc2ccccc12`, the compound was called inactive. On to `CC1(C)C(=O)N(CCN2CCC(C(=O)c3ccc(F)cc3)CC2)c2ccccc21`, for which the compound was called inactive. The same measure for `O=c1cc(N2CCOCC2)oc2c(-c3ccccc3)cccc12`: “inactive”; for `CC1(C)NC(=O)N(c2ccc([N+](=O)[O-])c(C(F)(F)F)c2)C1=O`: “inactive”. The same measure for `Cc1c(OCC(F)(F)F)ccnc1CS(=O)c1nc2ccccc2[nH]1` (stereo unspecified): “inactive”; for `C[C@H](Cc1ccc(O)c(O)c1)[C@@H](C)Cc1ccc(O)c(O)c1`: “inactive”; for `CC(=O)N1CCN(c2ccc(OC[C@H]3CO[C@](Cn4ccnc4)(c4ccc(Cl)cc4Cl)O3)cc2)CC1`: “inactive”.
